Assay outcomes from PubChem.
Hck Nef HTS – blocks Nef-activated human Hck kinase; Recombinant Hck-YEEI plus Nef, Z-Lyte FRET kinase assay; 220,000 tested, 0.68% active; inhibition, % at 20 µM; P08631;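 active = Hck-Nef kinase inhibition above about 50%, limit read from the data; inactive = inhibition below that limit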;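 also: 0% = DMSO with Hck plus Nef and 100% = Hck alone without Nef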
Target sequence (P08631 whole entry, looked up): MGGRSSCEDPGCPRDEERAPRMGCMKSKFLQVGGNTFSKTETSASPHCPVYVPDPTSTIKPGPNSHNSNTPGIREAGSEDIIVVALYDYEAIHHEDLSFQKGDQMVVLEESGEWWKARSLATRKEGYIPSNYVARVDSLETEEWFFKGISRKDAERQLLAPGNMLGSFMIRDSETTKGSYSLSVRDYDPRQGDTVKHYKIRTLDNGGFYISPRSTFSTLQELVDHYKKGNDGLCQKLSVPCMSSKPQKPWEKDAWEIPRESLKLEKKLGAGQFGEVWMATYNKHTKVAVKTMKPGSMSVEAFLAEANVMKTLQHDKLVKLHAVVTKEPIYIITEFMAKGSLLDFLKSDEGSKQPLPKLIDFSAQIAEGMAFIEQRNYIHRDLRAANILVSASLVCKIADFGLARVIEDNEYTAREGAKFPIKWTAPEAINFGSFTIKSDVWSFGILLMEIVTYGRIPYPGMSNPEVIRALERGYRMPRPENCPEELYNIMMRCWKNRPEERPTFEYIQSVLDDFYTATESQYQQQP
p97 ATPase inh – inhibitors of human p97 ATPase; P55072; inhibition, % at 8 µM; 220,000 tested, 0.42% active; recombinant p97 ATPase, Kinase-Glo ATP luminescence, 3 h; in the data active = inhibition above about 15%;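 also: 0% = DMSO vehicle and 100% = wells lacking enzyme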
EP2 mod – modulators of human EP2 prostaglandin E2 receptor; P43116; EP2-expressing cells, cAMP HTRF FRET, PGE2 co-stimulation; 260,000 tested, 0.83% active; AID 940; induction, % at 25 µM;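 active = compounds whose cAMP rise, as percent of the full-agonist control response, exceeds 60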;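 also: rat C6 glioma line stably carrying human EP2 under a CMV promoter; the protocol text gives 20 µM as final concentration; 100% = response of wells given 1 µM PGE2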
EP2 antag – inhibitors of human EP2 prostaglandin E2 receptor | P43116 | C6 glioma cells expressing human EP2, cAMP TR-FRET; cells stimulated with saturating PGE2 | inhibition, % at 25 µM | 260,000 tested, 0.52% active;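 active = percent inhibition above 40 after rounding to a whole number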;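 also: rat C6 glioma host cells with rolipram phosphodiesterase inhibitor present; the protocol text gives 20 µM as final concentration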
Arbovirus inh – arbovirus infection inhibition. arbovirus infection cell-based antiviral screen. 200,000 tested, 0.37% active. inhibition, % at 10 µM. AID 1251; in the data active = inhibition above about 30%
The depositor's hits bear a star; · = no result given. In the library only some 2.4% were active in any assay of this set; here they are far more common.

SMILES	Hck Nef HTS	p97 ATPase inh	EP2 mod	EP2 antag	Arbovirus inh
Cc1nc(N2CCCCC2)nc(N2CCCCC2)c1[N+](=O)[O-]	·	·	16	9	·
CCc1nnc(NC(=O)CSc2nc3cc(C)c(C)cc3cc2CC)s1	·	·	69*	20	·
Cc1ccc(-n2c(SCC(=O)NC(C)C)nnc2-c2cccnc2)c(C)c1	·	·	20	9	·
Cc1nnc(SCC(=O)c2ccc(Br)cc2)s1	24	7	-4	1	19
Cc1ccc(S(=O)(=O)N(CCO)Cc2cc3ccc(C)c(C)c3[nH]c2=O)cc1Cl	·	·	-16	6	·
Cc1cc(NCCCN2CCOCC2)n2c(nc3ccccc32)c1C#N	75*	3	7	8	4
CCCC(c1nnnn1CC1CCCO1)N(Cc1cc2cccc(C)c2[nH]c1=O)C1CCCCC1 (stereo unspecified)	·	·	11	14	·
CC(=O)c1cc2c(O)c(O)ccc2o1	4	0	2	3	-6
Cn1c(SCC(=O)Nc2ccc(F)cc2)nnc1-c1ccco1	·	·	-11	15	·
Cc1ccc(C(C)C(=O)N2CCC3(CC2)NC(=O)c2cc(Cl)ccc2N3)cc1 (stereo unspecified)	·	·	8	10	·
COc1ccc(-n2c(N)c(C(=O)NCC3CCCO3)c3nc4ccccc4nc32)c(OC)c1 (stereo unspecified)	75*	5	-8	21	-17
CS(=O)(=O)c1ccc2nc(NC(=O)c3cccc(NS(=O)(=O)c4ccc(F)c(F)c4)c3)sc2c1	4	5	15	9	65*
CCN1CCCC1CN(Cc1cc2ccc(C)c(C)c2[nH]c1=O)C(=O)Nc1ccc(Cl)cc1 (stereo unspecified)	·	·	-33	16	·
CCOC(=O)C1=C(O)/C(=C/c2ccc(C)o2)SC1=NC(=O)c1ccccc1C	55*	6	·	·	·
CC1=CC(C)(C)N2C(=O)C3(NCCc4c3[nH]c3ccccc43)c3cc(C)cc1c32 (stereo unspecified)	24	1	-16	4	·
Clc1ccccc1CNc1ncnc2nc[nH]c12	4	-2	-13	17	-4
CCNC(=S)N/N=C/c1ccc(OCC(=O)Nc2ccc(OC)cc2)c(OC)c1	4	-2	-27	13	7
COc1cc(-c2nnc(-c3ccc(N4CCOCC4)cc3)o2)cc(OC)c1OC	3	3	·	12	48*
COc1cc2c(cc1NC(=S)Nc1cccc3ccccc13)oc1ccccc12	1	8	-28	43*	-11
CC1CCCN(C(=O)CSc2nc3ccccc3n2Cc2ccccc2)C1 (stereo unspecified)	·	·	35	6	·
COc1cc(/C=C2\SC(=Nc3ccc(O)cc3)NC2=O)cc(OC)c1OC	16	4	-3	8	·
CC(C)Cn1c(=O)c(C(=O)NCc2ccccn2)c(O)c2ccccc21	-7	-8	62*	15	-17
O=S1(=O)N[C@H]2CC[C@H]3NS(=O)(=O)N[C@H]4CC[C@@H](N1)N4S(=O)(=O)N23	·	·	27	45*	·
CCOC(=O)Nc1sc(C)c(C)c1C(=O)OCC	-1	-4	30	3	5
N#C/C(=C\c1cn[nH]c1-c1ccc(Cl)cc1)C(=O)NCc1ccccc1	2	2	-16	·	37*
SMILES	Hck Nef HTS	p97 ATPase inh	EP2 mod	EP2 antag	Arbovirus inh
Cc1cc(-c2sccc2Br)nc(-n2cccc2)n1	-2	-3	65*	16	6
CC1CC(C)CN(CC(O)c2ccc3c(c2)CCCN3S(C)(=O)=O)C1 (stereo unspecified)	·	·	-41	4	·
CCNC(=S)NNC(=O)c1cc(-c2cccc(C)c2)nc2ccccc12	0	-21	-8	8	-12
O=S(=O)(c1ccc(Br)cc1)N1CCN(S(=O)(=O)c2ccc(Br)cc2)CC1	·	·	-1	42*	·
CCOc1ccc(NC(=O)CSc2nc(C)cc(C)c2C#N)cc1	·	·	-21	7	·
COc1ccc(-c2cc(-c3ccc(C)cc3)nc(N)c2C#N)cc1OC	·	·	-133	11	·
C/C(=N\NC(=S)NCc1ccccc1)c1ccccc1F	20	0	64*	3	2
O=C(O)c1ccccc1Nc1ccccc1C(=O)O	-1	-3	21	13	6
Nc1cc(-c2cccs2)nn(CC(=O)NCc2ccc(Cl)cc2)c1=O	·	·	-110	6	·
CCOC(=O)C1CCN(c2nc(N)c3c(N)nc(SCC(=O)O)cc3c2C#N)CC1	2	55*	-32	10	·
Cc1[nH]nc2c1C(c1ccc(-c3ccccc3C#N)o1)C(C#N)=C(N)O2 (stereo unspecified)	15	6	-33	63*	-9
CCOC(=O)c1c(NC(=O)CN2CCOCC2)sc2c1CCCC2	1	0	62*	3	-11
O=C(Nc1c(-c2ccccc2)nc2ccccn12)c1cccs1	1	1	15	7	39*
Cc1cc(C)c(NC(=O)/C(=C/c2ccccc2)c2ccccc2)c(C)c1	5	2	62*	3	-10
CC(=O)Nc1ccc(NC(=O)CSc2nc3cc4c(cc3cc2C)OCCO4)cc1	·	·	12	12	·
CCOC(=O)c1c(NC(=O)CN2CCOCC2)sc2c1CCCC2=O	-3	-3	2	3	-13
O=C1CCCC2=C1C(c1ccc(N3CCCC3)cc1)C1=C(CCCC1=O)O2	·	·	-25	10	·
Cc1ccc(NC(=O)/C(=C/c2ccco2)c2ccccc2)c(C)c1	1	-2	65*	5	-3
O=C(N/N=C/c1cn(-c2ccccc2)nc1-c1cccs1)c1ccccc1F	2	-3	-53	14	-9
Cc1ccc(F)cc1NC(=O)Cn1nc(-c2ccco2)cc(N)c1=O	·	·	-51	6	·
C[C@@H]1CC=C[C@H]2[C@H]1C(=O)N(Cc1ccccc1)[C@H]2c1ccc(C(F)(F)F)cc1	22	·	61*	8	·
C=CCNC(=O)c1c(NC(=O)c2ccc(OC)c(OC)c2)sc2c1CCCC2	·	·	66*	7	·
O=C(c1nc2ccccc2s1)C1CCN(C(=O)c2ccc(Br)s2)CC1	·	·	-63	·	·
COC(=O)c1ccc(NC(=O)CSc2nc(C3CC3)nc3sc(C)c(C)c23)cc1	·	·	27	11	·
CC1CCCN(Cc2c(O)ccc3c4c(c(=O)oc23)CCCC4)C1 (stereo unspecified)	64*	1	-18	14	·
SMILES	Hck Nef HTS	p97 ATPase inh	EP2 mod	EP2 antag	Arbovirus inh
Cc1nc2c(C(=O)NCCc3ccccc3Cl)c[nH]n2c(=O)c1Cl	10	1	-12	7	60*
O=C(/C=C/c1ccccc1)Nc1sc2c(c1C(=O)O)CCC2	27	6	-12	13	·
CCOC(=O)c1cnc(-n2nc(C)cc2C)nc1Nc1ccc(C)cc1	2	4	17	·	4
CSc1cnn(-c2ccccc2)c(=O)c1SC	3	1	3	42*	3
O=C(CSc1nncn1-c1ccccn1)Nc1ccc(Cl)c(C(F)(F)F)c1	·	·	-83	8	·
O=C(CN1CCC(n2nnc3ccccc3c2=O)CC1)N1CCCC1	·	·	-9	6	·
N#Cc1nc(/C=C/c2ccccc2)oc1NCCCN1CCOCC1	54*	-3	-36	8	·
